FLuc modulator = firefly luciferase modulation, counter-screen for miR-21 project; purified FLuc, Km substrates, luminescence inhibition; Potency, µM (titrated, usually from 57.5 µM), inactives show at the top dose activity change, negative = inhibition, most hits filed as inhibitors; P08659; AID 588342; hit rate 6.9% among 360,000;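 further: plate controls were vehicle for no effect and reference inhibitor for full effect; nearly all actives have a fitted effect of over 55% in size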
Target sequence (P08659 whole entry, looked up): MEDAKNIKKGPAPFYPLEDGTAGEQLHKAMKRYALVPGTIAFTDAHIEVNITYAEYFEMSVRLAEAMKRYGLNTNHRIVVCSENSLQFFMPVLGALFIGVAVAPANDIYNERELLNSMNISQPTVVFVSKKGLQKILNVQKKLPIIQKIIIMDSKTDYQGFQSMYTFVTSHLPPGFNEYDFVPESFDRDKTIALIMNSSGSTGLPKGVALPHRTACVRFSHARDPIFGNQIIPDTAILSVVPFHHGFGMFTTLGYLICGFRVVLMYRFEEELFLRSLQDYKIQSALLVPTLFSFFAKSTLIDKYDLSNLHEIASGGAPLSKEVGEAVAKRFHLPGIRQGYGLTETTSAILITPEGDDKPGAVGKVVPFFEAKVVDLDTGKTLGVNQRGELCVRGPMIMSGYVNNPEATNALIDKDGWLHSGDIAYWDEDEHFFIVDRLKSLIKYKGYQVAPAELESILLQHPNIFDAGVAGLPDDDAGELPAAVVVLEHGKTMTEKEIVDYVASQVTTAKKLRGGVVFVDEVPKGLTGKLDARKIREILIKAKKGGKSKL
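Purified P. pyralis luciferase (10nM final) with 10uM D-luciferin and 10uM ATP (Km levels) in 50mM Tris acetate pH 7.5, 10mM Mg acetate, 0.01% Tween-20, 0.05% BSA; qHTS 6-point titration, ~60 µM downward; luminescence read.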
ELG1 repair inh = ELG1-dependent DNA repair inhibition; HEK293T ELG1-luciferase reporter, luminescence, 16 h; DNA damage induced by 5-fluorouridine; Potency, µM (highest dose often 46.1 µM), for inactives: at the top dose activity change, negative = inhibition, usual class: inhibitors; hit rate 2.3% among 330,000; AID 504467; further: on the % scale 0 is the no-effect control and ±100 the full control effect; nearly all actives have a fitted effect of over 55% in size
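Overnight (16 hr) co-exposure of 2,000 cells/well to 5-fluorouridine and compound at 37 °C preceded detection. Luciferase was quantified via ONE-Glo luminescence; loss of signal denotes inhibition.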
Rab9 promoter act = activators of Rab9 promoter; hit rate 2.8% among 320,000; Huh7 Rab9 promoter-luciferase reporter, luminescence, 24 h; Potency, µM (highest dose often 9.22 µM), for inactives: at the highest dose activation, negative = inhibition, most hits filed as activators; further: % of control where 0% means no effect; nearly all actives have a fitted effect of over 60% in size
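Luminescence read-out: Huh7 cells stably expressing Rab9-luciferase, treated 24 h with compound at 37 °C, then lysed with luciferase reagent for 10 min at ambient before reading.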
ELG1 genotoxic = inducers of genotoxicity in HEK293T ELG1-luciferase cells; HEK293T ELG1-luciferase reporter, luminescence, 16 h; Potency, µM (titrated, usually from 46 µM), without a hit: top-dose activity change, positive = activation, most hits filed as activators; hit rate 1.3% among 330,000; further: % of control where 0% means no effect; nearly all actives have a fitted effect of over 60% in size
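16 hr compound incubation (37 °C, 5% CO2) of HEK293T cells carrying luciferase-tagged ELG1; luciferase then measured by ONE-Glo luminescence after 30 min at RT.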
SMN2 splice up = enhancers of SMN2 splice variant expression. HEK293 SMN2-luciferase splicing reporter, luminescence, 30-36 h. hit rate 2.8% among 210,000. AID 1458. Potency, µM (series often up to 46.1 µM), for the others: at the top dose activity change, positive = activation, hits mostly activators; further: % of control where 0% means no effect; nearly all actives have a fitted effect of over 55% in size
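qHTS luciferase splicing reporter: luminescence rises when SMN2 exon 7 is included in transfected HEK293 cells. Compound exposure lasted 30-36 h at 37C, with 4.5 mM final sodium butyrate as control, followed by a ONE-Glo read.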
NPC1 promoter act = NPC1 promoter activation. Huh7 NPC1 promoter luciferase reporter, 24 h. Potency, µM (series often up to 9.22 µM), for inactives: at the highest dose activation, usual class: activators. hit rate 2.4% among 320,000; further: % of control where 0% means no effect; nearly all actives have a fitted effect of over 60% in size
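Compounds in DMSO were transferred onto Huh7 NPC1-luciferase reporter cells pre-incubated 2 h; after 24 h at 37 °C, Amplite reagent was dispensed and luminescence recorded 10 min later.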
* marks the source's active call; other numbers are inactive results; ? = inconclusive; nt = not tested or not shown; [ ] = remark or other dose. Hits are enriched below; roughly 9.4% of the tested compounds scored in any of these assays. The call rests on the fitted dose curve; in most records, active means well fitted curve in the direction sought with a large enough effect; inconclusive means small, poorly fitted or top-dose-only effect, or another doubt; inactive means no such curve, though single readings can be large; an effect the other way counts as inactive or inconclusive. Potency means the concentration at half of the fitted maximal effect.

SMILES	FLuc modulator	ELG1 repair inh	Rab9 promoter act	ELG1 genotoxic	SMN2 splice up	NPC1 promoter act
Cc1ccc(NC(=O)CSc2nn(-c3ccc(Cl)cc3)c(=S)s2)cc1S(=O)(=O)N(C)C	-10.0%	14.6µM*	-8.9%	1.4%	-58.5%	1.3%
Cc1nn(C)c2c1c(C(F)(F)F)cc(=O)n2C(C)C(=O)N1CCN(c2ccccc2)CC1 (centres undefined)	6.8%	nt	nt	nt	nt	nt
CSc1ccccc1OCc1cc(C(=O)N(C)Cc2ccncn2)no1	15.1µM*	?	2µM*	16.4µM*	nt	2µM*
COc1ccc(C(C(=O)NC2CCCCC2)N(C(=O)CCl)c2ccc(OC)cc2)cc1 (centres undefined)	-0.1%	?	-41.0%	-13.2%	-12.1%[1.84 µM]	-42.0%
CCn1nc(C(=O)OCC(=O)c2c[nH]c3ccccc23)c2ccccc2c1=O	23.9µM*	?	0.8%	2.7%	-9.6%	4.7%
COc1ccc(CNC(=O)Cn2ncc3c4ccccc4n(Cc4cccc(Cl)c4)c3c2=O)cc1	-7.9%	nt	nt	nt	8.6%	nt
CC(=O)c1ccc(N/N=C(/C(N)=O)C2=NC(C)(C)Cc3ccccc32)cc1	-7.7%	20.6µM*	-13.3%	-6.6%	?	-12.3%
O=C(NC1CCCCCC1)c1c(O)c2ccccc2[nH]c1=O	2.69µM*	?	?	?	2.5%	1µM*
c1coc(C2=Nc3cccc4cccc(c34)N2)c1	?	11.3%	20.0%	-4.6%	-36.8%	12.8%
CC(C)(C)n1ncc2c(=O)n(CC(=O)OCc3ccccc3)cnc21	0.0849µM*	?	1.41µM*	?	3.7%	?
CNC(=O)c1cc2cc(OC)ccc2oc1=N	-16.6%	?	0.0%	2.4%	-13.4%	-6.6%
CC(C)(C)c1ccc(C(=O)NCCC(=O)N2CCCC2)cc1	9.53µM*	?	3.98µM*	20.6µM*	nt	2.24µM*
Cc1ccc(OCC(=O)Nc2ccncc2)c(C)c1	12µM*	?	3.7%	12.0%	nt	-4.1%
COc1cc2c(=O)c(-c3ccc(O)cc3)coc2cc1OC1OC(CO)C(O)C(O)C1O (centres undefined)	?	?	11.0%	4.5%	?	15.4%
Cc1cc(NC(=O)C(=O)c2c(C)[nH]c3ccccc23)no1	5.3%	19.6%	-11.3%	?	-22.0%	-3.3%
Cc1nc2c(c(C)c1CCC(=O)Nc1cccc(C(F)(F)F)c1)c(=O)n(C)c(=O)n2C	4.0%	nt	nt	nt	-18.9%	nt
CCOc1ccc(C2c3c(-c4ccc(C)cc4)n[nH]c3C(=O)N2c2ccc(Cl)cc2)cc1 (centres undefined)	1.7%	nt	nt	nt	-8.7%	nt
COc1ccc(OCc2cc(C(=O)N3CCCN(C(C)=O)CC3)no2)c(Cl)c1	26.9µM*	?	29.7%	?	nt	?
CN(C)c1ccc(C(O)Cc2nc3ccccc3n2C)cc1 (centres undefined)	?	?	?	4.61µM*	nt	?
CCc1nnc(NC(=O)c2sc3nc4c(cc3c2N)CCCCCC4)s1	4.78µM*	?	2.82µM*	?	12.6µM*	?
Cc1ccccc1OCc1ccc(C(=O)N2CC(C)OC(C)C2)o1 (centres undefined)	0.2%	-28.2%	2.7%	-3.4%	nt	4.5%
O=C(OCC(=O)c1c[nH]c2ccccc12)c1ccc(Br)o1	16.9µM*	?	10.7%	5.5%	nt	3.6%
Cc1cc(C(=O)COC(=O)CNC(=O)c2ccccc2)c(C)n1CC1CCCO1 (centres undefined)	19µM*	?	-12.2%	8.3%	-6.3%	-4.0%
COc1ccc(CCNC(=O)C(=O)NCC(c2ccco2)S(=O)(=O)c2ccccc2)cc1OC (centres undefined)	-2.3%	nt	nt	nt	nt	nt
CC(=O)Nc1cccc(N=NN2CCOCC2)c1	-14.6%	21.1%	13.8%	8.0%	nt	-2.2%
SMILES	FLuc modulator	ELG1 repair inh	Rab9 promoter act	ELG1 genotoxic	SMN2 splice up	NPC1 promoter act
Cc1ccc(-c2noc(-c3cccs3)n2)cc1	0.601µM*	?	0.794µM*	0.651µM*	12.6µM*	2.82µM*
CS(=O)(=O)N(Cc1ccccc1)c1ccc(C(=O)Nc2ccc(Cl)cc2)cc1	2.6%	nt	nt	nt	3.0%	nt
O=C(c1ccc2c(c1)N(Cc1ccc(Cl)cc1)C(=O)c1ccccc1S2=O)N1CCC(Cc2ccccc2)CC1 (centres undefined)	-4.1%	nt	nt	nt	1.7%	nt
O=C(COC(=O)c1ccccc1-n1cnnn1)c1ccccc1	19µM*	?	9.2%	11.1%	nt	7.8%
C=Cc1ccc(CSc2nc(-c3ccccc3C)nc3c2Cc2c(CO)cnc(C)c2O3)cc1	0.1%	nt	nt	nt	nt	nt
Fc1ccc2nc(Nc3nc4c(F)cccc4s3)sc2c1	9.53µM*	?	?	2.0%	?	?
CC1=C(C(=O)Nc2ccccc2)C(c2coc3ccccc3c2=O)C2=C(CCCC2=O)N1 (centres undefined)	3.2%	2.9%	11.9%	0.1%	15.1%	0.9%
CC(=O)Nc1nc2ccccc2[nH]1	-1.1%	-10.6%	0.1%	0.1%	20.4%	-5.0%
Cc1nc2cc(NC(=O)Nc3nccs3)ccc2n1C	4.26µM*	?	1.41µM*	2.59µM*	14.1µM*	1.41µM*
CCc1ccc(NC(=O)N2CCC(N3CCN(Cc4ccc(C)cc4)C(=O)C3=O)CC2)cc1	7.1%	nt	nt	nt	nt	nt
CCc1ccc(C(=O)/C=C2\Sc3ccccc3NC2=O)cc1	13.5µM*	?	-4.7%	11.1%	nt	-1.5%
Cc1ccc(C(=O)O/N=C/c2ccc3c(c2)OCO3)cc1	1.2µM*	4.1%	9.5%	-0.1%	1.8%	0.4%
Nc1ccnc2c1ncn2[C@@H]1O[C@H](CO)[C@@H](O)[C@H]1O	nt	nt	nt	nt	-23.7%	nt
O=C(Nc1ccc2c(c1)OCO2)c1ccc(COc2ccc3c(c2)CCC3)o1	19µM*	?	3.98µM*	?	11.2µM*	?
Cc1nn2c(=O)cc(COC(=O)c3ccccc3NC(=O)c3cccs3)nc2s1	-1.1%	nt	nt	nt	nt	nt
O=C(O)c1cc([N+](=O)[O-])ccc1N1CCCCC1	-1.5%	-4.6%	0.9%	0.4%	-1.1%	-1.2%
CCC(=O)N1CCN(c2nc3ccccc3s2)CC1	16.9µM*	?	3.16µM*	6.2%	2.4%	?
Cc1c(C)c2c(cc(C)c3c(-c4ccccc4)coc32)oc1=O	?	nt	nt	nt	6.8%	nt
CCOc1ccc(/C=C/c2nc(C#N)c(N3CCC(C)CC3)o2)cc1	3.8%	nt	nt	nt	1.6%	nt
COC(=O)Cn1nnc2c(cnn2-c2ccccc2)c1=O	-6.5%	6.9%	18.5%	8.2%	nt	-2.4%
CC(=O)c1ccc(OCc2cc(C(=O)N(C)Cc3ncc(C)[nH]3)no2)cc1	0.2%	29.3%	-1.7%	6.6%	nt	-3.0%
